Test results as given in PMC5540273 (PLoS ONE, 2017).

What was measured:
Settings in all cases: concentration: 1 μM,replicates: in singlicate; n = 1
CAMK1 = system: CAMK1
CAMK2A = system: CAMK2A
CAMK2B = system: CAMK2B
CAMK2D = system: CAMK2D
CAMK2G = system: CAMK2G
CAMK4 = system: CAMK4
CAMKK1 = system: CAMKK1
CAMKK2 = system: CAMKK2
CASK = system: CASK
CDC2L1 = system: T1, CDC2L1
T1 construct: gene CDK11B
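Note: KINOMEscan kinase panel screen.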

SMILES | %Inh (CAMK1) | %Inh (CAMK2A) | %Inh (CAMK2B) | %Inh (CAMK2D) | %Inh (CAMK2G) | %Inh (CAMK4) | %Inh (CAMKK1) | %Inh (CAMKK2) | %Inh (CASK) | %Inh (CDC2L1)
Cc1ccc(-n2nc(C(C)(C)C)cc2NC(=O)Nc2ccc(OCCN3CCOCC3)c3ccccc23)cc1 [GW839464] | 4% | 13% | 13% | 11% | 3% | 16% | 12% | 0% | 14% | 0%
Cc1occc1-c1nc(N)c(OC[C@@H](N)Cc2c[nH]c3ccccc23)cc1-c1cc2c(C)n[nH]c2cn1 [GSK1660450] | 23% | 46% | 47% | 44% | 48% | 0% | 60% | 77% | 15% | 0%
Cc1cc2cn[nH]c2cc1-c1cccc2c(N)c(C(N)=O)nnc12 | 47% | 0% | 5% | 8% | 15% | 27% | 29% | 7% | 23% | 2%
Cc1cc(C(=O)Nc2ccc(Oc3ccc4nc(NC(=O)C5CC5)cn4n3)cc2)nn1-c1ccccc1 | 10% | 0% | 0% | 12% | 0% | 16% | 22% | 16% | 0% | 18%
C[C@H]1Oc2cc(cnc2N)-c2c(nn(C)c2C#N)CN(C)C(=O)c2ccc(F)cc21 | 29% | 5% | 2% | 0% | 3% | 67% | 49% | 61% | 5% | 0%
Cl.Oc1cc(-c2nc(-c3ccccc3)[nH]c2-c2ccncc2)ccc1Cl [SB-386023] | 0% | 0% | 0% | 0% | 0% | 0% | 0% | 4% | 10% | 0%
CNC(=O)c1ccccc1Sc1ccc2c(/C=C/c3ccccn3)n[nH]c2c1 | 9% | 26% | 24% | 3% | 12% | 0% | 16% | – | 36% | 0%
C[C@@H]1CCN(C(=O)CC#N)C[C@@H]1N(C)c1ncnc2[nH]ccc12 | 21% | 0% | – | 0% | 0% | 0% | 0% | 0% | 0% | 2%
CCN(CC)CCCCNc1ncc2cc(-c3c(Cl)cccc3Cl)c(NC(=O)NC(C)(C)C)nc2n1 | 9% | 0% | 0% | 9% | 20% | 20% | 15% | 23% | 0% | 0%
O=C(NCCCN1CCOC1=O)c1cnc(NCc2cc(Cl)ccc2Cl)nc1NC1CCCC1 | 33% | 0% | 2% | 4% | 6% | 10% | 4% | 6% | – | 1%
O=C(NCCNc1ccnc(NCc2ccc(F)cc2)n1)c1cc2ccccc2s1 [GSK1379944] | 0% | 0% | 0% | 1% | 3% | 0% | 6% | 0% | 82% | 0%
CN(C)CC(O)COc1ccc(Nc2nccc(-c3cnn4nc(N5CCOCC5)ccc34)n2)cc1 (centres unmarked) [GW767488] | 31% | 25% | 25% | 32% | 46% | 0% | 62% | 51% | 19% | 20%
Nc1nc(Nc2ccccc2)cc(-c2ccc3c(N)n[nH]c3c2)n1 [GSK2225749] | 3% | 0% | 0% | 0% | 0% | 0% | 0% | 0% | 0% | 0%
CCN(CC)CCOc1ccc(Nc2ncc3cc(-c4c(Cl)cccc4Cl)c(=O)n(C)c3n2)cc1 [SB-601273] | 51% | 4% | 0% | 5% | 29% | 0% | 20% | 22% | 22% | 18%
CC(C)N1C(=O)Cc2cc(Nc3ncc(C(F)(F)F)c(NCc4cccc(S(C)(=O)=O)c4)n3)ccc21 | 0% | 22% | 14% | 5% | 0% | 0% | 2% | 23% | 0% | 0%
Cl.Cl.NC[C@H](CC1CCCCC1)NC(=O)c1cc(Br)c(-c2ccnc3[nH]ccc23)s1 [GSK1581427] | 13% | 0% | 0% | 4% | 34% | 0% | 0% | 20% | 53% | 0%
NC(=O)c1cc(-c2ccccc2)cc2c(C3CCNCC3)c[nH]c12 [GSK301362] | 30% | 0% | 0% | 23% | 19% | 0% | 0% | 4% | 18% | 0%
C=CC(=O)Nc1cc2c(Nc3ccc(F)c(Cl)c3)ncnc2cc1OCCCN1CCOCC1 [GW781483] | 14% | 0% | 0% | 0% | 15% | 0% | 6% | 14% | 0% | 0%
Cl.Cl.Nc1nc(-c2ccc3c(N)n[nH]c3c2)cc(N2CCCC(NC(=O)c3ccccc3)C2)n1 (centres unmarked) [GSK2286775] | 18% | 0% | 0% | 11% | 19% | 0% | 18% | 14% | 16% | 0%
Cc1ccc2c(-c3ccncc3)c(-c3ccc(F)cc3)nn2c1.Cl [GW461484] | 0% | 0% | 0% | 0% | 16% | 0% | 8% | 11% | 1% | 0%
Cc1n[nH]c2ccc(-c3cc(OC[C@@H](N)Cc4ccccc4)cnc3-c3ccoc3)cc12.O=C(O)C(F)(F)F.O=C(O)C(F)(F)F [GSK507358] | 15% | 0% | 0% | 28% | 31% | 0% | 21% | 32% | 3% | 0%
COc1ccc(C[C@@H](CN)NC(=O)c2cc(Br)c(-c3ccnc4[nH]ccc34)s2)cc1.Cl.Cl [GSK1389063] | 23% | 7% | 0% | 26% | 19% | 13% | 66% | 64% | 34% | 0%
C[C@@H](Oc1cc(-c2cnn(C3CCNCC3)c2)cnc1N)c1c(Cl)ccc(F)c1Cl | 0% | 12% | 2% | 16% | 20% | 0% | 24% | 24% | – | 59%
Cl.Cl.NC[C@H](Cc1ccc(C(F)(F)F)cc1)NC(=O)c1cc(Br)c(-c2ccnc3[nH]ccc23)s1 [GSK1487252] | 22% | 0% | 0% | 7% | 17% | 0% | 21% | 37% | 30% | 0%
CCn1c(-c2nonc2N)nc2c(C#CC(C)(C)O)nc(OCCN)cc21.Cl.Cl [GSK902056] | 0% | 0% | 0% | 0% | 10% | 0% | 11% | 0% | 31% | 0%
CC(C)Nc1cc(-c2ccc3c(N)n[nH]c3c2)nc(N)n1 [GSK2221681] | 24% | 0% | 0% | 0% | 27% | 0% | 0% | 5% | 13% | 0%
CN(C)CCOc1ccc(-c2cc(-c3c[nH]nc3-c3ccccn3)ccn2)cc1 [GW835314] | 12% | 0% | 0% | 24% | 0% | 0% | 25% | 2% | 29% | 2%
